Data published in PubChem BioAssay (EPA / NIEHS).
Values joined by “and” are separate entries in the source; they are usually repeats but may differ in a detail not shown here. Identical values can stand only once. Some structures have more than one record in an assay (separate samples or runs), and their calls can disagree. Active and inactive are the calls of the source. Rule for the calls: active = hit-call score of the fitted dose curve at least 0.9, where 1 is the maximum; inactive = score below 0.9.

Experiments:
Settings in all cases: mRNA level, 48 h; actives raise or lower the signal
[1] = read-out: Interleukin 6 (IL6), IL6 (gene 3569); assay: LTEA_HepaRG_IL6: Life Technologies and Expression Analysis (LTEA) Assay for Interleukin 6 (IL6) using HepaRG (AID 2283509)
Method in brief: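 Transcript levels, normalized to three housekeeping genes, were quantified by qRT-PCR after 48 h chemical treatment of HepaRG cells. Eight-point half-log series from 100 uM in 0.5% DMSO, duplicates. Fitted both directions against DMSO baseline.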

[2] = read-out: Interleukin 6 Receptor (IL6R), IL6R (gene 3570); assay: LTEA_HepaRG_IL6R: Life Technologies and Expression Analysis (LTEA) Assay for Interleukin 6 Receptor (IL6R) using HepaRG (AID 2283510);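 for AC50: TaqMan qRT-PCR signal normalized to ACTB GAPDH and POLR2A housekeeping genes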
Method in brief: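 IL6R transcript level by qRT-PCR after 48 h chemical exposure (8-point, half-log, max 100 uM, 0.5% DMSO vehicle) of HepaRG cells in serum-free induction medium. Normalized to three housekeeping genes; curves fitted in both directions relative to DMSO.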

[3] = read-out: Keratin 19 (KRT19), KRT19 (gene 3880); assay: LTEA_HepaRG_KRT19: Life Technologies and Expression Analysis (LTEA) Assay for Keratin 19 (KRT19) using HepaRG (AID 2283512)
Method in brief: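 Differentiated human HepaRG cells, plated 48 h, were exposed in duplicate for 48 h in serum-free induction medium to eight half-log concentrations up to 100 uM in 0.5% DMSO. KRT19 mRNA was quantified by qRT-PCR, normalized to ACTB, GAPDH and POLR2A, and fitted bidirectionally versus DMSO.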

[4] = read-out: JUN Transcription Factor, JUN (gene 3725); assay: LTEA_HepaRG_JUN: Life Technologies and Expression Analysis (LTEA) Assay for JUN Transcription Factor using HepaRG (AID 2283513)
Method in brief: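 mRNA measured by TaqMan qRT-PCR after 48 h chemical exposure of HepaRG cultures; normalization to three housekeeping genes. Duplicate eight-point half-log curves from 100 uM in 0.5% DMSO; gain or loss fitted against DMSO baseline.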

[5] = read-out: Lipase C (LIPC), LIPC (gene 3990); assay: LTEA_HepaRG_LIPC: Life Technologies and Expression Analysis (LTEA) Assay for Lipase C (LIPC) using HepaRG (AID 2283514)
Method in brief: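 LIPC expression was quantified by qRT-PCR against three housekeeping genes (ACTB, GAPDH, POLR2A). Differentiated human HepaRG cells received eight half-log doses (top 100 uM, 0.5% DMSO) in duplicate for 48 h; fitting bidirectional relative to DMSO.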

[6] = read-out: Lipoprotein lipase (LPL), LPL (gene 4023); assay: LTEA_HepaRG_LPL: Life Technologies and Expression Analysis (LTEA) Assay for Lipoprotein lipase (LPL) using HepaRG (AID 2283515)
Method in brief: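 LPL transcript levels quantified by TaqMan qRT-PCR against three housekeeping genes after 48 h chemical treatment of HepaRG cells. Eight-point half-log series from 100 uM in 0.5% DMSO, tested in duplicate; bidirectional fitting versus vehicle.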

[7] = read-out: MicroRNA 122 (MIR122), gene 406906; assay: LTEA_HepaRG_MIR122: Life Technologies and Expression Analysis (LTEA) Assay for MicroRNA 122 (MIR122) using HepaRG (AID 2283516); note: the transcript read is the microRNA miR-122
Method in brief: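 Expression measured by microfluidic qRT-PCR with three housekeeping genes for normalisation, after 48 h treatment of HepaRG cultures. Eight concentrations (top 100 uM, half-log steps, 0.5% DMSO vehicle) in duplicate; gain or loss fitted relative to vehicle.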

[8] = read-out: matrix metalloproteinase-10 (MMP10), MMP10 (gene 4319); assay: LTEA_HepaRG_MMP10: Life Technologies and Expression Analysis (LTEA) Assay for matrix metalloproteinase-10 (MMP10) using HepaRG (AID 2283517)
Method in brief: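 Expression measured by TaqMan qRT-PCR with ACTB/GAPDH/POLR2A normalisation after 48 h chemical exposure of HepaRG cells. Eight half-log concentrations, top 100 uM, 0.5% DMSO vehicle, duplicates; gain or loss fitted against vehicle.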

MYC, MYC (gene 4609) = assay: LTEA_HepaRG_MYC: Life Technologies and Expression Analysis (LTEA) Assay for MYC using HepaRG (AID 2283518)
Method in brief: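 Differentiated human HepaRG cells, plated 48 h then switched to serum-free induction medium, were exposed in duplicate for 48 h to 8-point half-log series up to 100 uM in 0.5% DMSO. MYC mRNA measured by qRT-PCR, normalized to ACTB/GAPDH/POLR2A.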

[9] = read-out: matrix metalloproteinase-3 (MMP3), MMP3 (gene 4314); assay: LTEA_HepaRG_MMP3: Life Technologies and Expression Analysis (LTEA) Assay for matrix metalloproteinase-3 (MMP3) using HepaRG (AID 2283519)
Method in brief: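 Fluidigm-based TaqMan qRT-PCR, normalized to ACTB, GAPDH and POLR2A and fitted bidirectionally versus 0.5% DMSO, measured transcript levels. Treatment: duplicate 48 h exposures of HepaRG cells, ~100,000/well, to eight half-log concentrations topping at 100 uM.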

[10] = read-out: Paternally Expressed 10 (PEG10), PEG10 (gene 23089); assay: LTEA_HepaRG_PEG10: Life Technologies and Expression Analysis (LTEA) Assay for Paternally Expressed 10 (PEG10) using HepaRG (AID 2283520);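 for AC50: PEG10 transcript by qRT-PCR normalised to ACTB GAPDH and POLR2A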
Method in brief: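 PEG10 transcript measured by Fluidigm qRT-PCR, normalized to three housekeeping genes, in HepaRG cells treated 48 h (highest 100 uM, half-log steps, 0.5% DMSO vehicle). Cells plated 48 h before switching to serum-free induction medium.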

[11] = read-out: Nuclear factor NF-kappa-B p105 subunit (Homo sapiens) (UniProt P19838); assay: LTEA_HepaRG_NFKB1: Life Technologies and Expression Analysis (LTEA) Assay for Nuclear Factor Kappa B Subunit 1 (NFKB1) using HepaRG (AID 2283521)
Method in brief: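 Human HepaRG cells receive eight half-log concentrations, highest 100 uM, for 48 h. NFKB1 expression is then quantified by qRT-PCR and analysed for up- or down-regulation relative to 0.5% DMSO vehicle.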

[12] = read-out: Protein phosphatase 2A (PPP2R4), PTPA (gene 5524); assay: LTEA_HepaRG_PPP2R4: Life Technologies and Expression Analysis (LTEA) Assay for Protein phosphatase 2A (PPP2R4) using HepaRG (AID 2283522)
Method in brief: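 Expression was quantified by Fluidigm qRT-PCR normalised to three housekeeping genes after 48 h treatment. Human HepaRG cells received an 8-point series from 100 µM downward by half-logs, in duplicate with 0.5% DMSO vehicle and 1 mM phenobarbital as induction control.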

[13] = read-out: Phosphatase and tensin (PTEN), PTEN (gene 5728); assay: LTEA_HepaRG_PTEN: Life Technologies and Expression Analysis (LTEA) Assay for Phosphatase and tensin (PTEN) using HepaRG (AID 2283523)
Method in brief: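 Read-out: TaqMan qRT-PCR of PTEN transcript, normalized to three housekeeping genes, fitted in both directions against 0.5% DMSO. Differentiated human HepaRG cultures received chemicals for 48 h, eight-point half-log series topping at 100 uM.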

[14] = read-out: solute carrier (SLC22A1), SLC22A1 (gene 6580); assay: LTEA_HepaRG_SLC22A1: Life Technologies and Expression Analysis (LTEA) Assay for solute carrier (SLC22A1) using HepaRG (AID 2283524)
Method in brief: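 Transcript level of SLC22A1 quantified by qRT-PCR (normalized to three housekeeping genes) after 48 h chemical exposure of HepaRG cells, eight concentrations up to 100 µM, half-log steps, 0.5% DMSO vehicle. Gain or loss relative to DMSO fitted bidirectionally.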

[15] = read-out: Pyruvate Dehydrogenase Kinase 4 (PDK4), PDK4 (gene 5166); assay: LTEA_HepaRG_PDK4: Life Technologies and Expression Analysis (LTEA) Assay for Pyruvate Dehydrogenase Kinase 4 (PDK4) using HepaRG (AID 2283525)
Method in brief: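 Readout is qRT-PCR of PDK4 transcript, normalized to three housekeeping genes, with bidirectional fitting against 0.5% DMSO vehicle. Differentiated HepaRG cells were treated 48 h in serum-free induction medium, duplicate wells, eight-point half-log series topping at 100 uM.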

[16] = read-out: NAD(P)H dehydrogenase [quinone] 1 (NQO1), NQO1 (gene 1728); assay: LTEA_HepaRG_NQO1: Life Technologies and Expression Analysis (LTEA) Assay for NAD(P)H dehydrogenase [quinone] 1 (NQO1) using HepaRG (AID 2283526)
Method in brief: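 NQO1 transcript induction or loss measured by TaqMan qRT-PCR, referenced to three housekeeping genes and fitted bidirectionally against 0.5% DMSO. HepaRG cultures exposed 48 h, duplicate, eight-point half-log series, top 100 uM.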

[17] = read-out: Nuclear factor erythroid 2-related factor 2 (Homo sapiens) (UniProt Q16236); assay: LTEA_HepaRG_NFE2L2: Life Technologies and Expression Analysis (LTEA) Assay for Nuclear factor erythroid 2-related factor 2 (NFE2L2) Transcription Factor using HepaRG (AID 2283527)
Method in brief: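 NFE2L2 transcript level was read by qRT-PCR (housekeeping ACTB/GAPDH/POLR2A normalisation) after 48 h chemical treatment of HepaRG in serum-free induction medium. Duplicate 8-point half-log curves, top 100 uM, 0.5% DMSO vehicle; up- or down-regulation fitted against vehicle.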

[18] = read-out: succinate dehydrogenase complex iron sulfur subunit B (SDHB), SDHB (gene 6390); assay: LTEA_HepaRG_SDHB: Life Technologies and Expression Analysis (LTEA) Assay for succinate dehydrogenase complex iron sulfur subunit B (SDHB) using HepaRG (AID 2283528)
Method in brief: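 A human HepaRG culture in serum-free induction medium received test chemicals for 48 h over an eight-point range capped at 100 uM. SDHB expression change was quantified by qRT-PCR.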

[19] = read-out: Potassium channel subfamily K member 1 (KCNK1), KCNK1 (gene 3775); assay: LTEA_HepaRG_KCNK1: Life Technologies and Expression Analysis (LTEA) Assay for Potassium channel subfamily K member 1 (KCNK1) using HepaRG (AID 2283511)
Method in brief: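 KCNK1 transcript measured by TaqMan qRT-PCR against three housekeeping genes, after HepaRG cells were treated 48 h with eight half-log concentrations (top 100 uM, 0.5% DMSO). Curves fitted bidirectionally relative to vehicle.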

Measured: AC50

Chain of Nuclear factor erythroid 2-related factor 2 (Homo sapiens) (Q16236 whole entry, looked up): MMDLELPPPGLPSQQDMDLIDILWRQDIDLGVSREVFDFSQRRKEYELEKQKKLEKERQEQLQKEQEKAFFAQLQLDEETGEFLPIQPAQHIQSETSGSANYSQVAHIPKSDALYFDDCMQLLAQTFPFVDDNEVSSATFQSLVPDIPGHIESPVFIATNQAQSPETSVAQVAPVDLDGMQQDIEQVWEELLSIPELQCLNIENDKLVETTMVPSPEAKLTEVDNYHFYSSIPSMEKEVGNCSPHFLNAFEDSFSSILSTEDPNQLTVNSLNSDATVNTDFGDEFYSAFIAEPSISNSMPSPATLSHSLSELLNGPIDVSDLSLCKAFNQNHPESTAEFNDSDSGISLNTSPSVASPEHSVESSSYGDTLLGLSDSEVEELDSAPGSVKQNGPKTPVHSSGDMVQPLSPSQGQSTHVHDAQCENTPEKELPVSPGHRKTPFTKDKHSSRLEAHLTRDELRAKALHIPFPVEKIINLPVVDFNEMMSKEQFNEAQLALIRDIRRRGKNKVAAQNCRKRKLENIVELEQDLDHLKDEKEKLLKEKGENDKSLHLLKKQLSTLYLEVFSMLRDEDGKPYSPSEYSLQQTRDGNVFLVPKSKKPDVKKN
Chain of Nuclear factor NF-kappa-B p105 subunit (Homo sapiens) (P19838 whole entry, looked up): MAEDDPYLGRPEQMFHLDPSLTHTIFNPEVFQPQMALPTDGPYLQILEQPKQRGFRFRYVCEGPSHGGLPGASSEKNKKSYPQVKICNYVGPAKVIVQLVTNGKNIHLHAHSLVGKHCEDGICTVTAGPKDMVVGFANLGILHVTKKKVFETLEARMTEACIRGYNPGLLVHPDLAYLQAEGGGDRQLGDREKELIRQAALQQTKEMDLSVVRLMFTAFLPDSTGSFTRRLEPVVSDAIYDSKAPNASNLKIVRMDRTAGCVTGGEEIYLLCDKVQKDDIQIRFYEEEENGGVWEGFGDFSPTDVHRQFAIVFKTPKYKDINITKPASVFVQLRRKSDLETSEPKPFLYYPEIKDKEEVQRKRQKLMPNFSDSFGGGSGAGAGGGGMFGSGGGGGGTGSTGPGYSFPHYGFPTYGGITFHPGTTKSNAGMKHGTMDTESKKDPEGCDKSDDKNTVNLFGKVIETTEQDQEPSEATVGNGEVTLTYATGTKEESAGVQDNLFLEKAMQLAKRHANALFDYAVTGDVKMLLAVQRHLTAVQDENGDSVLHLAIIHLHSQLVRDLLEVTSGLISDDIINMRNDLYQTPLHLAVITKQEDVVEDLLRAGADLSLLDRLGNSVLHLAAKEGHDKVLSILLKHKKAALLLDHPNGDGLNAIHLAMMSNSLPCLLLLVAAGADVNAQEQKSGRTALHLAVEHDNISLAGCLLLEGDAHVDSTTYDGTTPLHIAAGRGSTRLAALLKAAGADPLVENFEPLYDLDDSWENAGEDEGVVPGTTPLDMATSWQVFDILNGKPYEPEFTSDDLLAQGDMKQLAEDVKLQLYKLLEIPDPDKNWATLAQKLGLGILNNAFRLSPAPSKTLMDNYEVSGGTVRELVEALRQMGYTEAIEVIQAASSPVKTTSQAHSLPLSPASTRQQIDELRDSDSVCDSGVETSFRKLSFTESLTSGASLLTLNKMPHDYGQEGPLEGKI

CC/C(=C(\c1ccccc1)c1ccc(OCCN(C)C)cc1)c1ccccc1
active: [1] 71.4 µM and 92.3 µM | [2] 93.4 µM | [3] 11.2 µM | [4] 74.6 µM and 89.2 µM | [5] 93.9 µM | [6] 76.5 µM | [8] 75 µM and 50 µM | MYC, MYC (gene 4609) 85.6 µM | [9] 86.1 µM and 92.9 µM | [10] 53.8 µM and 94 µM | [11] 81.9 µM | [13] 93.3 µM | [14] 42.3 µM and 15.8 µM | [15] 69.2 µM | [16] 79.9 µM | [17] 77.1 µM | [18] 81.1 µM
inactive: [2] | [3] | [5] | [6] | [7] | MYC, MYC (gene 4609) | [11] | [12] | [13] | [15] | [16] | [17] | [18]

C#C[C@]1(O)CC[C@H]2[C@@H]3CCc4cc(O)ccc4[C@H]3CC[C@@]21C
inactive: [1] | [2] | [19] | [3] | [4] | [5] | [6] | [7] | [8] | MYC, MYC (gene 4609) | [9] | [10] | [11] | [12] | [13] | [15] | [16] | [17] | [18]

CCCCOCCOCCO
inactive: [1] | [2] | [19] | [3] | [4] | [5] | [6] | [7] | [8] | MYC, MYC (gene 4609) | [9] | [10] | [11] | [12] | [13] | [14] | [15] | [16] | [17] | [18]
